Consider 40 molecules from PubChem BioAssay (Tox21).

Calls of active or inactive are those of the source. The call rests on the fitted dose curve; in most records, active means well fitted curve in the direction sought with a large enough effect in the repeat runs; inconclusive means weak or mixed curves; inactive means flat fitted curve, though single readings scatter.
On the % scale 0 is the no-effect control and ±100 the full control effect.

The test can be described thus: qHTS assay to test for compound auto fluorescence at 590 nm (red) in HEK293 cells (AID 720679). The settings on record: red autofluorescence 540/590 nm; series mostly up to 91.3 µM; fluorescence, % of fluorescent control: at the top concentration. The source says: National Center for Advancing Translational Sciences [NCATS]
NIH Chemical Genomics Center [NCGC]
U.S. Environmental Protection Agency [EPA]
National Institutes of Environmental Health Sciences [NIEHS]
National Toxicology Program [NTP]
U.S. Food and Drug Administration [FDA]
Compound auto fluorescence often interferes with screening of the compound library against various biological targets and signaling pathways. Some of these compounds may have fluorophoric properties. Such properties may interfere with the assay outputs resulting in false positives and/or negatives. To decrease such complications and ensure the compound activities are relevant in terms of biological response, the Tox21 10K compound library was screened for auto fluorescence.
From the fluorophores used as reporter signals in our screening assays, the auto fluorescence equivalencies of compounds against three fluorophores have been evaluated: Triamterene, Fluorescein and Rose Bengal sodium for blue, green and red fluorescence, respectively. The fluorescence intensities were measured using Excitation/Emission wavelengths at 405/460nm, 485/535nm and 540/590nm for blue, green and red labels, respectively. This assay includes the red fluorescence data.
Tox21 Assay Protocol Summary:
2,000 HEK293 cells in 5 uL of culture medium containing 10% dialyzed FBS per well were dispensed into black wall/clear bottom 1536-well plates using a Multidrop Combi Dispenser (Thermo Scientific). The assay plates were incubated for 4-5 hr at 37C to allow cell attachment to the well bottom, followed by the transfer of 23 nL compound or DMSO vehicle by a pintool work station (Kalypsys, San Diego, CA). After the assay plates were incubated overnight at 37C and 5% CO2, fluorescence intensities in the assay plates were measured by an Envision (PerkinElmer, Shelton, CT) plate reader using three labels for measuring blue, green and red fluorescence at […] 460, 535 and 590nm respectively.
For orientation: In qHTS, concentration-response curves come from the screen itself.
For `CC(C)Cn1cnc2c1c(=O)n(C)c(=O)n2C`, the “fluorescence, % of fluorescent control” value was 0.0449% [at 46 µM] (inactive).
The same measure, in the same setting: under `CC(=O)CCC1=C(C)CCCC1(C)C` stands 0.397% (inactive).
The same measure, in the same setting: under `O/N=C/C=N/O` stands 0.128% (inactive); under `CN(C)CCN(C)CCO`, -0.0098% (inactive); under `CC1(C)O[C@H]2CC(=O)OC[C@]23[C@H]2CC[C@@]4(C)[C@H](c5ccoc5)OC(=O)[C@H]5O[C@]54[C@]2(C)C(=O)C[C@@H]13`, 0.21% [at 46 µM] (inactive).
Same read-out and setting: under `Cc1c(C(=O)c2c[nH]n(C)c2=O)ccc(S(C)(=O)=O)c1C1=NOCC1` stands -0.0339% [at 46 µM] (inactive); under `CC(C)CCOC(=O)c1ccccc1`, -0.0266% (inactive); under `CC(C)Nc1ccccc1`, 0.0427% (inactive).
For the molecule `CCNC(=O)NCc1cccc(Cl)c1`, the “fluorescence, % of fluorescent control” value was -0.0345% [at 46 µM] (inactive).
On the same count and under the same terms, under `COS(=O)(=O)O` stands 0.107% (inactive); under `O=C(O)CNC(=O)CNC(=O)CNC(=O)CSC(=O)c1ccccc1`, 0.013% [at 46 µM] (inactive).
On the same count and under the same terms, in the case of `CC(=O)O[C@H]1C[C@@H]2CC[C@@]1(C)C2(C)C` it was -0.226% (inactive); in that of `CCCCOCCOC(=O)COc1ccc(Cl)cc1Cl`, -0.918% (inactive).
As for `O=S(=O)(O)c1ccc2c(N=Nc3ccc(S(=O)(=O)O)c4ccccc34)c(O)c(S(=O)(=O)O)cc2c1`, the result was inactive.
For the molecule `Cn1c(=O)c2c(ncn2CCO)n(C)c1=O`, the “fluorescence, % of fluorescent control” value is -0.146% [at 46 µM] (inactive).
Still for that read-out and setting: under `CCn1cc(C(=O)O)c(=O)c2cnc(N3CCCC3)nc21` stands -0.164% [at 18.6 µM] (inactive); under `CC(S)C(C)S` (stereo not given), -0.0197% [at 95.7 µM] (inactive).
In the case of `c1ccc2c(CC3=NCCN3)cccc2c1`, the result was inactive.
For `OCCN1CCOCC1`, the “fluorescence, % of fluorescent control” value was -0.13% (inactive).
On the same count and under the same terms, under `C=CC/C=C/C` stands -0.319% [at 95.7 µM] (inactive); under `CC(C)=CCC[C@@](C)(O)[C@H]1CC=C(C)CC1`, 0.001% [at 46 µM] (inactive); under `Cc1ccccc1C(N)=O`, -0.0898% (inactive).
Same read-out and setting: in the case of `C=C(C)c1cccc(C(C)(C)N=C=O)c1` it was -0.532% (inactive); in that of `CCOC(CN1CCN(CC(C)C(=O)c2ccccc2)CC1)c1ccccc1` (stereo not given), 0.0885% [at 46 µM] (inactive); in that of `C=CC(=O)OCC1CCCO1` (stereo not given), -0.361% (inactive).
Still for that read-out and setting: in the case of `C=CCN1C[C@H](C(=O)N(CCCN(C)C)C(=O)NCC)C[C@@H]2c3cccc4[nH]cc(c34)C[C@H]21` it was -1.09% [at 46 µM] (inactive).
With `O=C(NCN1CCOCC1)c1cnccn1`, the “fluorescence, % of fluorescent control” value is 0.131% [at 46 µM] (inactive).
Still for that read-out and setting: under `CCCC(=O)OC/C=C(\C)CCC=C(C)C` stands -0.0946% (inactive); under `CSc1cnccn1`, 0.0872% (inactive).
With `COC(=O)CCCCC(=O)O`, the “fluorescence, % of fluorescent control” value was -0.138% (inactive).
`N[C@@H](CSCCCO)C(=O)O`: the “fluorescence, % of fluorescent control” value is 0.304% [at 46 µM] (inactive).
On to `COc1c2occc2c(OC)c2c(=O)cc(C)oc12`, for which the fluorescence, % of fluorescent control is 0.0103% [at 18.6 µM] (inactive).
Same read-out and setting: under `CCOCCOCC` stands 0.0501% [at 95.7 µM] (inactive); under `C=Cc1ccc(C(C)(C)C)cc1`, -0.131% (inactive).
For the molecule `O=C(Cn1ccnc1[N+](=O)[O-])NCc1ccccc1`, the “fluorescence, % of fluorescent control” value is 0.0534% [at 46 µM] (inactive).
In the case of `CC(O)COC(C)(C)C` (stereo not given), the “fluorescence, % of fluorescent control” value was 0.758% (inactive).
Still for that read-out and setting: in the case of `CCCCCCCCCOC(=O)c1ccccc1C(=O)OCCCCCCCCC` it was 0.213% (inactive); in that of `O=C(O)[C@H](O)c1ccccc1`, 0.191% [at 46 µM] (inactive).
Same read-out and setting: in the case of `O=C(O)c1cc2ccccc2nc1C(=O)O` it was -0.231% (inactive).
Still for that read-out and setting: in the case of `C=CCCCCCCCCC(=O)OCCCC` it was -0.972% (inactive).
